Measured values as given in PubChem BioAssay (NCI).
This is part of a sample that, as a whole, favours compounds with a hit. Of some 79,000 tested, about 15% had one in any assay. Values without a mark were called inactive. Activity calls are given as the source filed them. No stated cut-off is given here; in the data, active means growth inhibition above about 70%; inactive means the rest.

Assays:
[1] = NCI Yeast Anticancer Drug Screen. Data for the rad50 strain (AID 155);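 further: 0% = growth of vehicle-only cultures of the same strain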; settings: S. cerevisiae rad50 strain growth inhibition, hits give high values
Method in brief: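 Readout: growth inhibition relative to vehicle-treated cultures. Compound exposure was carried out in a genetically defined yeast strain deficient in DNA damage repair.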

[2] = NCI Yeast Anticancer Drug Screen. Data for the mec2-1 strain (AID 157); settings: S. cerevisiae mec2-1 strain, hits give high values
Method in brief: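 Readout is yeast growth inhibition, normalised to vehicle-treated controls, in the mec2-1 strain exposed to compound.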

[3] = NCI Yeast Anticancer Drug Screen. Data for the sgs1 mgt1 strain (AID 161);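 further: 0% = growth of cultures given vehicle only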; settings: S. cerevisiae sgs1 mgt1 strain, hits give high values
Method in brief: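 Percent growth inhibition was derived by comparing compound-exposed mutant yeast with vehicle-exposed cultures. The strain carries alterations in DNA damage repair.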

[4] = NCI Yeast Anticancer Drug Screen. Data for the cln2 rad14 strain (AID 165);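 further: 0% = growth equal to vehicle treated cultures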; settings: S. cerevisiae cln2 rad14 strain, hits give high values
Method in brief: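 Relative to vehicle controls, growth inhibition of compound-treated cln2 rad14 yeast was recorded.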

[5] = NCI Yeast Anticancer Drug Screen. Data for the bub3 strain (AID 167); settings: S. cerevisiae bub3 mutant strain, hits give high values
Method in brief: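 Readout: yeast growth inhibition, expressed relative to vehicle-only wells. The test organism is a mutant strain from a panel with lesions in DNA repair or checkpoint genes.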

[6] = NCI Yeast Anticancer Drug Screen. Data for the mlh1 rad18 strain (AID 175); settings: S. cerevisiae mlh1 rad18 strain growth inhibition, hits give high values
Method in brief: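 Test agents were incubated with a yeast strain of defined genotype (DNA damage repair defect). Inhibition of growth was derived by comparison with vehicle-exposed cultures.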

[7] = at 5.0 µM (retest, dose inferred, filed as 0.5)
[8] = at 50.0 µM (retest, dose inferred, filed as 5.0)

| SMILES | growth inhibition [1, 7] | growth inhibition [1, 8] | growth inhibition ([1]; at 50.0 µM) | growth inhibition [2, 7] | growth inhibition [2, 8] | growth inhibition ([2]; at 50.0 µM) | growth inhibition [3, 7] | growth inhibition [3, 8] | growth inhibition ([3]; at 50.0 µM) | growth inhibition [4, 7] | growth inhibition [4, 8] | growth inhibition ([4]; at 50.0 µM) | growth inhibition [5, 7] | growth inhibition [5, 8] | growth inhibition ([5]; at 50.0 µM) | growth inhibition [6, 7] | growth inhibition [6, 8] | growth inhibition ([6]; at 50.0 µM) |
| --- | --- | --- | --- | --- | --- | --- | --- | --- | --- | --- | --- | --- | --- | --- | --- | --- | --- | --- |
| CCn1c2nc(=O)n(C)c(=O)c-2[n+]([O-])c2cc(C)ccc21 | 16% | 70% (active) | 70.5% (active) | 8% | 33% | 26.4% | 4% | 27% | 44.5% | -2% | 7% | 25.1% | -1% | 13% | 14.9% | 0% | 49% | 10.8% |
| O=C1c2ccccc2C(=O)c2sc(Nc3ccccc3C(F)(F)F)nc21 | 99% (active) | 96% (active) | 90.3% (active) | 100% (active) | 97% (active) | 92.1% (active) | 99% (active) | 96% (active) | 92.7% (active) | 94% (active) | 97% (active) | 90.5% (active) | 99% (active) | 97% (active) | 92.2% (active) | 99% (active) | 96% (active) | 88.5% (active) |
| FC(F)(F)c1cccc(Nc2ccc3cnc4ccccc4c3c2)c1 | 6% | 92% (active) | 94.7% (active) | -19% | 97% (active) | 95.2% (active) | -1% | 97% (active) | 96.6% (active) | -5% | 95% (active) | 92.5% (active) | -2% | 95% (active) | 95.2% (active) | 17% | 95% (active) | 93.3% (active) |
| CN(C)NC(=S)C(F)(F)F | -1% | 87% (active) | 95.5% (active) | 1% | 79% (active) | 56.7% | 0% | 84% (active) | 97.8% (active) | -4% | 85% (active) | 44% | 0% | 85% (active) | 37.6% | -2% | 79% (active) | 77% (active) |
| Fc1ccc(C2SCc3nc4ccccc4n32)cc1Cl (stereo not given) | 32% | 78% (active) | 91.3% (active) | 27% | 72% (active) | 93% (active) | 37% | 90% (active) | 94.3% (active) | 24% | 69% | 92.5% (active) | 33% | 88% (active) | 91.8% (active) | 41% | 89% (active) | 92.1% (active) |
| N#C/C(=C\c1ccc(Cl)cc1Cl)C(N)=S | -3% | 78% (active) | 94.7% (active) | -4% | 88% (active) | 95.2% (active) | -2% | 93% (active) | 98.5% (active) | -12% | 82% (active) | 86.8% (active) | -9% | 79% (active) | 89.1% (active) | -11% | 93% (active) | 95.7% (active) |
| OC(c1cc(-c2ccc(Cl)cc2Cl)nc2ccccc12)C1CCCCN1 (stereo not given) | -6% | 98% (active) | 98.8% (active) | -4% | 99% (active) | 72.2% (active) | -5% | 99% (active) | 99.1% (active) | -3% | 97% (active) | 64.7% | 0% | 99% (active) | 98.8% (active) | -6% | 99% (active) | 97.3% (active) |
| Cc1cccc(-c2csc(N)n2)c1 | 0% | 77% (active) | 61.1% | 3% | 35% | 41% | 2% | 37% | 78% (active) | -1% | 31% | 39.6% | -1% | 44% | 31.1% | 1% | 63% | 65.2% |
| CC1C2CC(C(S(=O)(=O)N3CCOCC3)/C2=N\O)C1(C)C (stereo not given) | -4% | -14% | 88.2% (active) | -12% | -31% | 92.2% (active) | -4% | -4% | 86.5% (active) | -20% | 20% | 89.2% (active) | 0% | -19% | 89.9% (active) | 16% | -18% | 83.2% (active) |
| O=C1OC(C2OC(=O)C(=O)C2C(=O)c2ccc(Cl)cc2)C(C(=O)c2ccc(Cl)cc2)C1=O (stereo not given) | -3% | 63% | 82.9% (active) | -3% | 37% | 11.8% | 1% | 64% | 30.5% | -4% | 31% | 29.6% | 9% | 43% | 43% | -5% | 85% (active) | 76.7% (active) |
| O=C1CNC(=O)c2cc(Cl)ccc2N1 | 46% | 45% | -8.75% | 25% | 32% | -26.1% | 34% | 44% | 8.6% | 28% | 29% | 13.9% | 34% | 67% | 40.1% | 44% | 42% | -2.1% |
| CCC/C(=N\NC(=S)N(C)C)c1ccccn1 | 89% (active) | 99% (active) | 99.5% (active) | 97% (active) | 99% (active) | 99.6% (active) | 88% (active) | 99% (active) | 99.5% (active) | 80% (active) | 99% (active) | 99.4% (active) | 85% (active) | 98% (active) | 99.5% (active) | 94% (active) | 99% (active) | 99.5% (active) |
| CC1(C)[C@H]2CC[C@]1(C)[C@H](OC(=O)NNC(=O)O[C@@H]1C[C@@H]3CC[C@@]1(C)C3(C)C)C2 | 33% | 74% (active) | 11.3% | 37% | 59% | 22.4% | 26% | 35% | 53% | 30% | 38% | 47.4% | 35% | 51% | 67.2% | 38% | 68% | -16% |
| Nc1cc2c(c[n+](CCCBr)c3ccccc23)c2ccccc12 | 41% | 98% (active) | 66.8% | 23% | 99% (active) | 64.6% | 58% | 99% (active) | 68.2% | 46% | 98% (active) | 33.1% | 52% | 99% (active) | 46.5% | 24% | 98% (active) | 71.1% (active) |
| COc1ccc2nc3cccc([N+](=O)[O-])c3c(NCCO)c2c1 | 75% (active) | 95% (active) | 86.6% (active) | 78% (active) | 98% (active) | 90% (active) | 82% (active) | 96% (active) | 87.8% (active) | 68% | 97% (active) | 87.2% (active) | 24% | 86% (active) | 86.9% (active) | 77% (active) | 96% (active) | 87.8% (active) |
| Cc1cc(Cl)c(O)c(C(=O)C(=O)C(O)c2ccc3c(c2)OCO3)c1 (stereo not given) | 98% (active) | 99% (active) | 87.9% (active) | 96% (active) | 99% (active) | 90% (active) | 37% | 99% (active) | 82.1% (active) | 58% | 99% (active) | 87.9% (active) | 64% | 94% (active) | 87.9% (active) | 38% | 99% (active) | 84.1% (active) |
| CCOC(=O)/C(=C\N1C(=O)/C(=C\C(C)=C\c2ccccc2)SC1=S)C(=O)c1ccccc1 | -8% | 0% | 55% | -10% | 22% | 58% | -3% | 14% | 52.5% | -18% | 2% | 57% | -8% | 39% | 70.2% (active) | -2% | 20% | 77% (active) |
| S=C(Nc1ccccn1)c1ccccn1 | -3% | 9% | 23.9% | 6% | 21% | 50.3% | 2% | 43% | 69% | -11% | -7% | 18.6% | 3% | 33% | 55.8% | 3% | 46% | 51.4% |
| [O-][n+]1c2ccccc2cc2c1c1ccccc1n2O | -1% | 1% | 20.1% | 0% | 0% | 5.2% | -7% | -3% | 17.7% | 4% | 8% | 46.4% | 6% | 4% | 0.45% | -4% | -5% | 13.9% |
| CCCC(=O)OCC1CC2C=CC1C2 (stereo not given) | 0% | -3% | -6.25% | 0% | 2% | -7.65% | 0% | -1% | -18.3% | -7% | 3% | 79.2% (active) | -3% | 2% | 15% | -1% | -5% | -3.9% |
